Reference: PubChem BioAssay (NCATS)
Results filed as inconclusive are left out. The source made the active and inactive calls. Calls come from the whole dose curve; as a rule, active = well fitted curve in the direction sought with a large enough effect; inconclusive = small, poorly fitted or top-dose-only effect, or another doubt; inactive = no such curve, though single readings can be large or run the other way.

Assay: qHTS for Inhibitors of the vitamin D receptor (VDR): Hit Validation using a Texas Red Assay (AID 602201)
Conditions: VDR coregulator binding, Texas Red fluorescence polarization, agonist-bound VDR ligand-binding domain; series mostly up to 57.1 µM
Procedure, shortened: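 Fluorescence polarization (Ex 595/Em 615 nm) of Texas Red (7 nM) with 1.5 uM VDR-LBD and LG19078 (final concentrations). Compounds were incubated for 2 hours at room temperature.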
Potency is the fitted concentration of half-maximal effect.

Compound | Potency
CC(=O)Nc1cccc(C(=O)/C=C/c2ccc(C)cc2)c1 | inactive
CCS(=O)(=O)c1oc(-c2ccc(F)cc2)nc1S(=O)(=O)c1ccccc1 | 7.08 µM (active)
CN1CCN(C(=S)C(=O)Nc2ccc(Br)cc2)CC1 | 17.8 µM (active)
CSc1nnc(NC(=O)c2nc(S(=O)(=O)Cc3ccc(C)cc3)ncc2Cl)s1 | inactive
Cc1cccc(/C=C/C(=O)c2ccc([N+](=O)[O-])o2)c1 | 1.78 µM (active)
Cc1cc(Br)cc2c1N(Cc1ccccc1OC(C)C)C(=O)C2=O | 11.2 µM (active)
[O-]/[N+](=C\c1ccccc1)c1ccc(Br)cc1 | inactive
CC1=NNC(=O)/C1=C\c1cn(-c2ccccc2)nc1-c1ccccc1 | 3.16 µM (active)
C=CCOc1c(Br)cc(/C=C2/C(=O)ON=C2C)cc1OC | inactive
c1ccc(OCc2nn3c(Cn4nnc5ccccc54)nnc3s2)cc1 | 14.1 µM (active)
O=C(Cc1ccccc1Cl)NC1(O)C(=O)c2ccccc2C1=O | inactive
O=C(CCS(=O)(=O)c1nc(-c2cccs2)cc(C(F)(F)F)n1)Nc1cc(Br)ccc1O | 5.62 µM (active)
CCOC(=O)c1c(-c2ccccc2)csc1NC(=O)c1nc(S(=O)(=O)CC)ncc1Cl | 3.55 µM (active)
Cc1cccc(CS(=O)(=O)c2ncc(Cl)c(C(=O)NCc3ccccc3)n2)c1 | inactive
O=C(Nc1nc(-c2ccncc2)cs1)C1COc2ccccc2O1 (stereo not given) | 7.08 µM (active)
CCN1C(=O)/C(=C\C(=O)c2cccs2)c2cc(Br)ccc21 | inactive
CCOC(=O)c1c(C2COc3ccccc3O2)csc1NC(=O)c1ccco1 (stereo not given) | 3.55 µM (active)
CCCNC(=O)c1nnsc1S(=O)c1ccc(Cl)cc1 (stereo not given) | 3.16 µM (active)
CC1=CC(=O)C(C(C)C)=CC1=NC(=O)c1ccc(C)cc1 | inactive
c1ccc(-c2ccc(C3=Nn4c(Cn5nnc6ccccc65)nnc4SC3)cc2)cc1 | 22.4 µM (active)

Compound | Potency
Cc1cccc2c1N(CCCOc1ccccc1)C(=O)C2=O | inactive
COc1cc(/C=C/C(=O)c2ccc(F)cc2)cc(OC)c1OC | inactive
CC(C)c1ccc(/C=C/c2[nH]c(=O)[nH]c(=O)c2[N+](=O)[O-])cc1 | inactive
O=C(/C=C/c1ccnc2ccccc12)c1cccs1 | 28.2 µM (active)
COc1ccc(/C=C2/C(=O)N(c3ccccc3)N=C2C)cc1Br | inactive
CCOC(=O)/C(C#N)=C1\C(=O)N(Cc2ccccc2)c2ccccc21 | inactive
COC(=O)c1cc(=O)n(Cc2ccco2)c(=Nc2ccc(F)c(Cl)c2)s1 | 10 µM (active)
COc1ccc(C2=CC(=O)N(Nc3ccccc3)C2=O)cc1 | 10 µM (active)
CCc1oc2ccccc2c1C(=O)CCN1CCCCC1 | 3.55 µM (active)
Cc1cc(C)nc(S/C=C/C(=O)c2ccccc2F)n1 | 7.94 µM (active)
Cc1ccc(O)c(NC(=O)CCS(=O)(=O)c2nc(-c3ccc4c(c3)OCO4)cc(C(F)(F)F)n2)c1 | 28.2 µM (active)
O=C(Nc1nc(-c2ccccn2)cs1)c1cc(Cl)ccc1[N+](=O)[O-] | inactive
COc1ccccc1N1C(=O)C=C(Sc2nc(C)cc(C)n2)C1=O | 14.1 µM (active)
O=C(/C=C/c1cccc([N+](=O)[O-])c1)c1cccs1 | 14.1 µM (active)
Cc1ccc(C(=O)NC2(O)C(=O)c3ccccc3C2=O)cc1C | inactive
CCOC(=O)CS(=O)(=O)c1nc(-c2ccccc2)cc(C(F)(F)F)n1 | inactive
O=C(O)CSc1cc(NS(=O)(=O)c2cccc([N+](=O)[O-])c2)c2ccccc2c1O | 2.82 µM (active)
CCC(C)(C)n1nnnc1C(c1ccc(O)c(OC)c1)N1CCc2ccccc2C1 (stereo not given) | 25.1 µM (active)
O=C(/C=C/c1ccc([N+](=O)[O-])cc1)c1cccs1 | 25.1 µM (active)
COc1cccc(/C=C/c2[nH]c(=O)[nH]c(=O)c2[N+](=O)[O-])c1O | inactive
